Most compounds without a hit are left out; they make up all but 7.5% or so of the library.
Gal4-VP16 FLuc – VP16 counterscreen qHTS for inhibitors of ROR gamma transcriptional activity | Drosophila S2 Gal4-VP16 UAS-luciferase, luminescence, 20 h | Potency, µM (top dose mostly 53.6 µM), for inactives: at the top dose activity, negative = inhibition, hits mostly inhibitors | 310,000 compounds, 3.5% hits | AID 2546, 2010;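 further: Gal4-VP16 expression switched on by copper sulfate through the metallothionein promoter; potency means the concentration at half of the fitted maximal effect; nearly all actives have a fitted effect of over 50% in size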
TSHR antagonist – Antagonists of the Thyroid Stimulating Hormone Receptor: HTS campaign | AID 504810, 2011 | activity change, negative = inhibition, % at 11.5 µM | Thyrotropin receptor (Homo sapiens), P16473 | 330,000 compounds, 0.2% hits | TSHR-expressing cells, TSH-stimulated cAMP HTRF, 2 h; stronger effect = lower value;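 active means activity change below a set negative limit, meaning inhibition stronger than a set level, cut at about -70% in these data; inconclusive means activity change between two set negative limits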
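Inhibition of cAMP made by TSHR-expressing cells under TSH stimulation (4nM final, EC80; 2 h, 37 deg C) is quantified with a one-step lysis HTRF kit, anti-cAMP cryptate versus cAMP-d2.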
RORg inh – qHTS for inhibitors of ROR gamma transcriptional activity | Drosophila S2 Gal4-RORgamma UAS-luciferase reporter, 20 h | Potency, µM (series often up to 53.6 µM), without a hit: at the top dose activity change, negative = inhibition, actives largely listed as inhibitors | 310,000 compounds, 5.4% hits | Nuclear receptor ROR-gamma (Mus musculus), P51450; further: potency means the concentration at half of the fitted maximal effect; nearly all actives have a fitted effect of over 60% in size
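ROR gamma transcriptional activity was tracked as Gal4-UAS luciferase output in stably transfected Drosophila Schneider cells, with compound added 1 hr before 700 uM copper sulfate induction and a 20 hr ambient-temperature incubation.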
ELG1 repair inh – qHTS screen for small molecules that inhibit ELG1-dependent DNA repair in human embryonic kidney (HEK293T) cells expressing luciferase-tagged ELG1; HEK293T ELG1-luciferase reporter, luminescence, 16 h; DNA damage induced by 5-fluorouridine; Potency, µM (top dose mostly 46.1 µM), without a hit: top-dose activity change, negative = inhibition, usual class: inhibitors; 330,000 compounds, 2.3% hits; further: potency means the concentration at half of the fitted maximal effect; nearly all actives have a fitted effect of over 55% in size
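Luminescence from the luciferase reporter, measured 30 min after ONE-Glo reagent at room temperature, was the read-out. Beforehand, 2,000 cells per well were exposed for 16 hr at 37 °C to 5-fluorouridine together with compound or vehicle.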
B2AR arrestin – qHTS assay of beta-arrestin-biased ligands of beta2-adrenergic receptor | Beta-2 adrenergic receptor (Homo sapiens), P07550 | beta-arrestin recruitment to beta2AR, cell-based reporter | Potency, µM (titrated, usually from 46.1 µM), without a hit: at the top dose activation, most hits filed as activators | 330,000 compounds, 0.02% hits | AID 492947, 2010;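 further: potency means the concentration at half of the fitted maximal effect; 0% = DMSO controls and full agonism = EC100 isoproterenol or metaproterenol; nearly all actives have a fitted effect of over 65% in size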
ELG1 Luc conf – HTS assay for small molecules that inhibit ELG1-dependent DNA repair in human embryonic kidney (HEK293T) cells expressing luciferase-tagged ELG1: Hit Confirmation; HEK293T ELG1-luciferase levels, luminescence; cells co-treated with 5-fluorouridine; shares compounds with ELG1 repair inh; AID 624248, 2012; 670 compounds, 68% hits; Potency, µM (highest dose often 46.1 µM), for the others: at the top dose activity change, negative = inhibition, actives largely listed as inhibitors; further: potency means the concentration at half of the fitted maximal effect; nearly all actives have a fitted effect of over 55% in size
ELG1 MMS Luc – confirmation of human ELG1 repair inhibitors, MMS stimulated; 670 compounds, 53% hits; HEK293T luciferase-tagged ELG1 level, MMS stimulated; shares compounds with ELG1 repair inh; Potency, µM (titrated, usually from 46.1 µM), inactives show top-dose activity change, negative = inhibition, actives largely listed as inhibitors; further: potency means the concentration at half of the fitted maximal effect; nearly all actives have a fitted effect of over 60% in size
ELG1 5-FU – qHTS screen for small molecules that inhibit ELG1-dependent DNA repair: Hit Confirmation with 5FU Viability; shares compounds with ELG1 repair inh; cell viability with 5-FU, ELG1-dependent repair; Potency, µM (titrated, usually from 46.1 µM), without a hit: at the top dose activity change, negative = viability loss, usual class: cytotoxic; 670 tested, under 10 active;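 further: ELG1-luc HEK293T cells cotreated with 5-fluorouridine at 10 µM final; potency means the concentration at half of the fitted maximal effect; viability measured 16 h after compound addition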
ELG1 MMS cell – qHTS screen for small molecules that inhibit ELG1-dependent DNA repair: Hit Confirmation with MMS Viability; shares compounds with ELG1 repair inh; Cell viability with MMS, ELG1-dependent DNA repair; Potency, µM (top dose mostly 46.1 µM), for the others: at the highest dose activity change, negative = viability loss, most hits filed as cytotoxic; 670 compounds, 33% hits; AID 624251, 2012;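 further: ELG1-luc HEK293T cells co-treated with 10 µM MMS; potency means the concentration at half of the fitted maximal effect; viability read 16 h after compound addition; nearly all actives have a fitted effect of over 60% in size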
ELG1 unstim viab – qHTS screen for small molecules that inhibit ELG1-dependent DNA repair: Hit Confirmation with Unstimulated Viability Assay; shares compounds with ELG1 repair inh; cell viability counter-screen, unstimulated, luminescence; Potency, µM (highest dose often 45.9 µM), without a hit: at the top dose activity change, negative = loss of viability, actives largely listed as cytotoxic; 900 compounds, 8% hits; AID 624252, 2012;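 further: potency means the concentration at half of the fitted maximal effect; compound exposure lasted 16 hours before reading; nearly all actives have a fitted effect of over 55% in size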
Starred values were filed as active, the others as inactive. Unless noted, the call rests on the fitted dose curve; in most records, active means well fitted curve in the direction sought with a large enough effect; inconclusive means small, poorly fitted or top-dose-only effect, or another doubt; inactive means no such curve, though single readings can be large; an effect the other way counts as inactive or inconclusive. Unless noted, on the % scale 0 is the no-effect control and ±100 the full control effect.

O=C1NC(=S)N(C(=O)c2ccc(F)cc2)/C1=C/c1ccccc1 was read as Gal4-VP16 FLuc 1%, TSHR antagonist inconclusive, RORg inh 13%, ELG1 repair inh -1% and B2AR arrestin 0%.
COc1ccc(C[C@H](N)C(=O)N[C@H]2[C@@H](O)[C@H](n3cnc4c(N(C)C)ncnc43)O[C@@H]2CO)cc1 was read as TSHR antagonist 4, ELG1 repair inh 2.5µM*, B2AR arrestin 0%, ELG1 Luc conf 3.1µM*, ELG1 MMS Luc 1.6µM*, ELG1 5-FU inconclusive, ELG1 MMS cell 2.2µM* and ELG1 unstim viab 2.2µM*.
Screening C[C@H]1C2=C3C(CC[C@H]4C(OCc5ccc(F)cc5C(F)(F)F)OC[C@](C)([C@@H]34)N(C(=O)OC(C)(C)C)C2)C(CO)C1CO (stereo not given in full) returned Gal4-VP16 FLuc 6% and RORg inh 1%.
CCOCCCNC(=O)c1ccc2nc(-c3ccc(OC)c(OC)c3)c(-c3ccc(OC)c(OC)c3)nc2c1 was read as Gal4-VP16 FLuc -16%, TSHR antagonist -7, RORg inh 7%, ELG1 repair inh 1.5µM*, B2AR arrestin 3%, ELG1 Luc conf 0.44µM*, ELG1 MMS Luc inconclusive, ELG1 5-FU inconclusive, ELG1 MMS cell inconclusive and ELG1 unstim viab inconclusive.
For Cc1ccc(/C=N/NC(=O)c2ccncc2)cc1 the results were Gal4-VP16 FLuc -11%, TSHR antagonist 37, RORg inh -11%, ELG1 repair inh 8% and B2AR arrestin -1%.
COc1ccc(S(=O)(=O)N2CCOCC2)cc1NC(=O)c1cccc2c(=O)c(C)c(-c3ccccc3)oc12 was read as Gal4-VP16 FLuc -3%, TSHR antagonist -3, RORg inh inconclusive, ELG1 repair inh 4.1µM*, B2AR arrestin 0%, ELG1 Luc conf 4.4µM*, ELG1 MMS Luc -3%, ELG1 5-FU 13%, ELG1 MMS cell 6% and ELG1 unstim viab -18%.
For C[C@H](CCC(=O)O)[C@H]1CC[C@H]2[C@H]3C(C[C@H](O)[C@]12C)[C@@]1(C)CC[C@@H](O)C[C@H]1C[C@H]3O (stereo not given in full) the results were Gal4-VP16 FLuc -1% and RORg inh 2%.
Screening Cc1nn(-c2ccccc2)c(C)c1C(=O)OCC(=O)c1c(N)n(CC(C)C)c(=O)n(C)c1=O returned Gal4-VP16 FLuc inconclusive, TSHR antagonist -33, RORg inh -44%, ELG1 repair inh 3.3µM*, B2AR arrestin -1%, ELG1 Luc conf 4µM*, ELG1 MMS Luc 0.79µM*, ELG1 5-FU inconclusive, ELG1 MMS cell 1.3µM* and ELG1 unstim viab inconclusive.
For Nc1nccnc1C(=O)OCC(=O)NC1CCCc2ccccc21 (stereo not given) the results were TSHR antagonist 0, ELG1 repair inh 2% and B2AR arrestin 0%.
Screening CCOc1ccc(-c2[nH]ncc2-c2ccc(OC)c(OC)c2)c(O)c1 returned Gal4-VP16 FLuc inconclusive, TSHR antagonist 19, RORg inh inconclusive, ELG1 repair inh 2.3µM*, B2AR arrestin 0%, ELG1 Luc conf 13µM*, ELG1 MMS Luc inconclusive, ELG1 5-FU -4%, ELG1 MMS cell inconclusive and ELG1 unstim viab inconclusive.
For O=C(NCC(=O)N(c1ccccc1F)C(C(=O)NC1CCCC1)c1ccncc1)c1ccco1 (stereo not given) the results were Gal4-VP16 FLuc 6%, TSHR antagonist -3, RORg inh -11%, ELG1 repair inh -4% and B2AR arrestin 0%.
CSc1nc(N)nc2c1ncn2CC(=O)N1CCN(Cc2c(C)cc(C)cc2C)CC1 was read as TSHR antagonist -24, ELG1 repair inh 2.3µM*, B2AR arrestin 0%, ELG1 Luc conf inconclusive, ELG1 MMS Luc 0.71µM*, ELG1 5-FU 2%, ELG1 MMS cell 1.3µM* and ELG1 unstim viab inconclusive.
Screening Nc1nc(N(Cc2ccccc2)Cc2ccccc2)nc(C(F)(F)F)n1 returned TSHR antagonist 145, ELG1 repair inh 17% and B2AR arrestin 0%.
N#CC(=C=[N-])c1nc2ccccc2nc1-[n+]1cccc(NC(=O)c2ccc(F)cc2)c1 was read as Gal4-VP16 FLuc -2%, TSHR antagonist -9, RORg inh -1%, ELG1 repair inh 7% and B2AR arrestin 0%.
`CCCCc1ccc(NC(=O)C(=O)NCCN2CCN(Cc3ccc([N+](=O)[O-])cc3)CC2)cc1` gave Gal4-VP16 FLuc -28%, TSHR antagonist -11, RORg inh inconclusive, ELG1 repair inh 3.3µM*, B2AR arrestin 0%, ELG1 Luc conf inconclusive, ELG1 MMS Luc 0.79µM*, ELG1 5-FU 0%, ELG1 MMS cell 1.3µM* and ELG1 unstim viab -15%.
O=S(=O)(c1ccc2ccccc2c1)N1CCc2ccccc21 was read as Gal4-VP16 FLuc -17%, TSHR antagonist 15, RORg inh inconclusive, ELG1 repair inh -12% and B2AR arrestin -1%.

Bioassay records (PubChem)
